Measurements reported in PubChem BioAssay AID873 (PCMD, 2007).
Out of some 210,000 compounds screened, about 1,300 (0.62%) were called active. The full list was thinned out, with actives kept by preference. Values without a mark were called inactive.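 Rule for the calls: active = inhibition of 40% or more; inactive = the rest.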

What follows are compounds tested against Kallikrein-5 (Homo sapiens) (UniProt Q9Y337) (assay: inhibition of kallikrein 5 (hK5) activity – biochemical, 1536-well, primary screen (AID 873;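 note: 0% = enzyme controls without compound and 100% = no-enzyme blanks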)). Conditions: recombinant hK5, fluorogenic AMC substrate cleavage; at 5 µM; stronger effect = higher value.
Sequence of Kallikrein-5 (Homo sapiens) (Q9Y337 67-293 limits assumed): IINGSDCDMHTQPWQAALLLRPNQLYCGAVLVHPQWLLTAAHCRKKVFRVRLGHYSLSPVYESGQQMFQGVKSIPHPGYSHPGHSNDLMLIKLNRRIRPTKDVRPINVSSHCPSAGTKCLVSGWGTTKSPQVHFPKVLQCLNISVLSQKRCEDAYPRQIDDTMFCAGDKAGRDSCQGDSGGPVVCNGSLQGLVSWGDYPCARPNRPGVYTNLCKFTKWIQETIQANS
In the case of `O=c1c2c3c(sc2n(CCN2CCCC2)c(=O)n1Cc1ccccc1)CCCCC3`, the inhibition is reported as 8.67%. In the case of `CC12CN(NC(=O)c3ccc(Cl)cc3)C3(C#N)CC1CCC23C` (stereo unspecified), the inhibition is reported as 78.4% (active). In the case of `Cc1ccc(-c2csc(SCC(=O)Nc3cc(C)on3)n2)cc1`, the inhibition is reported as -2.17%. For `O=C(O)CCn1cc(/C=C/C(=O)c2ccc(Cl)cc2)c(-c2cccc(Br)c2)n1`, the inhibition was 121% (active). Compound `CNC(=O)C(NC(=O)c1ccccc1)=C(C)C` has an inhibition of 0.73%. `CC(C)(C)C(=O)NNC(=O)c1ccc(Oc2cc(Cl)cc(Cl)c2)o1` showed an inhibition of 4.32%. `COn1c(-c2ccc(Cl)cc2Cl)nc2ncccc21` gave an inhibition of -1.75%. `C/C(=N\NC(=O)c1nc(C)cc(C)n1)c1ccccc1` showed an inhibition of -8.77%. Compound `O=C(Nc1ccccc1)N1CCN(C2c3ccccc3-c3ccccc32)CC1` has an inhibition of 1.85%. In the case of `O=C(OCN1C(=O)c2ccccc2C1=O)/C(=C\c1ccco1)NC(=O)c1ccccc1`, the inhibition is reported as 41.6% (active). `CC(C)Cc1oc(C(=O)O)cc1CN` gave an inhibition of -20.2%. In the case of `CC(C)CNc1ncnc2c1cnn2Cc1ccc(Cl)cc1`, the inhibition is reported as -1.93%. `NC(=O)N1CCc2ccccc21` was tested, and the inhibition was -6.77%. With `COCCNc1nc(-c2ccccc2)nc2c1oc1ccccc12` the inhibition was 1.99%. Work on `COc1ccc(OC)c(-n2c(-c3ccn[nH]3)n[nH]c2=S)c1` yielded an inhibition of -4.85%. With `N#C/C(=C/c1ccc(-c2ccccc2[N+](=O)[O-])o1)C(=O)NCCN1CCCCC1` the inhibition was 1.64%. Compound `Clc1ccc(-c2ncc3ccccn23)c(Cl)c1` has an inhibition of 2.07%. `CCCOc1ccc(C(=O)NCCc2ccccc2)cc1` was tested, and the inhibition was -7.86%. `O=C(Nc1nnc(COc2ccccc2)s1)Nc1ccccc1F` gave an inhibition of 0.25%. `CC(C)c1nc(SCC(=O)NC(=O)NC(C)(C)C)n[nH]1` was tested, and the inhibition was -0.71%. `Cc1ccccc1Cn1c2ccccc2c2cnn(CC(=O)NCc3ccco3)c(=O)c21` gave an inhibition of 1.05%. `C=CCn1c(CNC(=O)c2ccco2)nnc1SCC(=O)c1ccc(OC)cc1` gave an inhibition of 1.62%. Compound `C=CCc1ccc(OCC(O)CN2CCN(Cc3ccccc3)CC2)c(OC)c1` (stereo unspecified) has an inhibition of -1.55%. Compound `CCOc1ccccc1N1CN(Cc2ccccc2)CNC1=S` has an inhibition of -6.7%. `COc1ccc(N=C(C)c2sc3ccccc3c2O)cc1` showed an inhibition of 2.85%. For `CC(=O)c1cccc(NC(=O)c2ccncc2)c1`, the inhibition was 2.01%. With `COC(=O)C1=C(C)N=C2SC(C)C(=O)N2C1/C=C/c1ccccc1` (stereo unspecified) the inhibition was 61.9% (active). Work on `Cc1ccc2c(N)c(C(=O)c3ccccc3)sc2n1` yielded an inhibition of 17.9%. For `CCCN(CC(=O)Nc1ccccc1C)C(=O)c1cc(=O)[nH]c2ccccc12`, the inhibition was 45.5% (active). `O=c1c(Cl)c(NC2CC2)cnn1-c1ccccc1` was tested, and the inhibition was -14.4%. `Cc1ccc(NNC(=O)C2CCC2)cc1C` gave an inhibition of -0.44%. For `COc1cc(C(=O)N2C(=O)c3cccc(N)c3C2=O)cc(OC)c1OC`, the inhibition was -10.2%. `Cc1nc(SCC(=O)N2CC(=O)Nc3ccccc32)c2c(C)c(C)sc2n1` gave an inhibition of -0.11%. With `COc1ccc(CNCCCO)cc1OC` the inhibition was 46.4% (active). Work on `Cc1nc(COc2cccc(Cl)c2)sc1C(=O)/C=C/N(C)C` yielded an inhibition of 0.93%. In the case of `COc1ccc(OC)c(NC(=O)N[C@H](Cc2ccccc2)C(=O)NN)c1`, the inhibition is reported as -9.7%. `Cc1[nH]n(-c2ccccc2)c(=O)c1N=Nc1ccccc1C(=O)N1CCCCC1` showed an inhibition of 3.28%. Work on `Cc1ccc(OCC(=O)Nc2nnc(-c3ccco3)s2)cc1` yielded an inhibition of -1.13%. Compound `COc1ccc(Cl)cc1NC(=O)CCN1CCOCC1` has an inhibition of -1.88%. In the case of `COc1ccc(CC(=O)NCC(=O)N/N=C/c2cc(Br)ccc2OC)cc1`, the inhibition is reported as -3%. In the case of `CC(C)(C)n1nnnc1C(c1cccs1)N(Cc1cccnc1)CC1CCCO1` (stereo unspecified), the inhibition is reported as 45% (active). In the case of `O=C(Nc1ccc(Br)cn1)c1ccc([N+](=O)[O-])o1`, the inhibition is reported as -4.1%. Compound `C[C@@H](NC(=O)OC(C)(C)C)c1nnc(S(=O)(=O)Cc2ccccc2)o1` has an inhibition of -1.93%. For `Cc1cc(F)ccc1NC(=O)C(C)n1c2ccccc2c2nc(=O)cc(C)n21` (stereo unspecified), the inhibition was 0.22%. For `CC(C)N(C(=O)c1ccc(-c2ccccc2F)cc1)C(C)C`, the inhibition was 52.5% (active). For `C=CCn1c(SCC(=O)c2ccc(Br)cc2)nnc1C(C)NC(=O)Cc1ccc(OC)cc1` (stereo unspecified), the inhibition was 53% (active). In the case of `COc1ccccc1N1CCN(CCCCOc2ccc(F)cc2)CC1`, the inhibition is reported as 40.1% (active). In the case of `COc1ccccc1-n1cnc2cc(NS(=O)(=O)c3ccccc3)ccc21`, the inhibition is reported as 53.3% (active). With `OC(CNCc1ccc2c(c1)OCO2)COc1ccccc1` (stereo unspecified) the inhibition was 2.06%. `O=C(CNC(=O)c1cc(=O)[nH]c2ccccc12)Nc1ccc(F)c(F)c1` gave an inhibition of 5.97%. `CCOc1ccccc1NC(=O)CCN1CCN(S(=O)(=O)c2ccc(OC)cc2)CC1` showed an inhibition of 0.91%. For `O=C(NCCc1ccccc1)c1ccc(OCCOc2ccccc2)cc1`, the inhibition was 79.7% (active). With `COc1cc(C)nc(N2CCCC(C(=O)NCC(C)C)C2)n1` (stereo unspecified) the inhibition was 61.5% (active). In the case of `CS(=O)(=O)c1ccc(Cl)c(NC(=O)Nc2ccccc2)c1`, the inhibition is reported as 15.8%. In the case of `Nc1ccc2nn(-c3ccc(Cl)cc3)nc2c1`, the inhibition is reported as -10.3%. Compound `O=C(NNC(=O)c1csc(-c2cccnc2)n1)Nc1ccc(Cl)cc1` has an inhibition of -0.51%. `Cc1nc(-c2ccc(Cl)cc2)sc1C1(C)CC(c2ccccc2F)=NO1` (stereo unspecified) showed an inhibition of 2.17%. Work on `CC1(C)CCSC(/C=C/c2ccccc2)=N1` yielded an inhibition of -4.94%. For `O=C(O)Cc1ccc(-c2ccccc2)cc1`, the inhibition was -3.86%. Work on `O=C(O)C1CCCCC1C(=O)Nc1ccc(Cl)cc1` (stereo unspecified) yielded an inhibition of 2.31%. For `COc1ccc(CCNC2=CC(=O)CC(C)(C)C2)cc1`, the inhibition was 0.99%. `COc1cccc(NC(=O)C(C)Oc2ccccc2)c1` (stereo unspecified) showed an inhibition of 15.3%. With `O=S(=O)(NCc1ccco1)c1cnc(Cl)c(Cl)c1` the inhibition was 18.9%. Compound `Cc1cccc(N(C)C(=O)c2cc3c(=O)[nH]c4ccc(C)cc4c3s2)c1` has an inhibition of 1.34%. Work on `COC(=O)c1ccc(CN2CCC(CO)(Cc3ccc(OC)cc3)CC2)cc1` yielded an inhibition of -3.09%. `C/C(=N/NC(=O)CN1CCN(S(=O)(=O)c2ccc(Br)cc2)CC1)c1ccncc1` gave an inhibition of 1.01%. Work on `COC(=O)c1scc(S(=O)(=O)C(C)(C)C)c1-n1cccc1` yielded an inhibition of -2.13%. `O=C(NCCOc1ccccc1)c1ccccc1` showed an inhibition of -2.43%. `C=C1CCN([C@H](C(=O)NCc2cc(OC)c(OC)c(OC)c2)C(C)C)S(=O)(=O)c2ccccc21` gave an inhibition of 0.63%. For `COc1ccc(/C=C/c2nnc(NC(=O)C(C)C)s2)cc1`, the inhibition was 0.65%. Compound `Cc1nc2ccccc2nc1N/N=C/c1ccc(O)cc1O` has an inhibition of -20.8%. `COc1cccc(NC(=O)c2ccc(S(=O)(=O)N(C)C)cc2)c1` was tested, and the inhibition was 58.8% (active). Compound `O=C(Nc1ccc(S(=O)(=O)N2CCOCC2)cc1)c1ccc2ncsc2c1` has an inhibition of 6.27%. With `CCOC(=O)/C(C#N)=C/c1cn(CCC(=O)O)nc1-c1ccc(Br)cc1` the inhibition was 0.91%. Work on `Cc1nnc(SCC(=O)N2CCc3ccccc3C2)s1` yielded an inhibition of 16.7%. In the case of `CCCNc1c(N)c(=O)c1=O`, the inhibition is reported as -0.24%. With `CC(C)c1csc(CN2CCC(CO)(Cc3ccccc3)CC2)n1` the inhibition was 40.6% (active). With `O=C(CSc1nnc(-c2cccnc2)n1Cc1ccco1)c1ccc(Cl)c(Cl)c1` the inhibition was -11.9%. `Cc1cc(C)nc(Nc2n[nH]c(-c3ccccc3N)n2)n1` showed an inhibition of -1.46%. In the case of `CC(C)CNC(=O)C1CCCN(S(=O)(=O)c2ccc(-n3cnnn3)cc2)C1` (stereo unspecified), the inhibition is reported as 11.1%. With `NC(=O)c1nsc(C(=O)N(CC(=O)NCc2ccc(F)cc2)Cc2ccco2)c1N` the inhibition was 69.4% (active). `CCS(=O)(=O)NCCc1ccc(OC)c(OC)c1` was tested, and the inhibition was -7.94%. In the case of `CCC(C)OC(=O)C(C)Oc1ccc(-c2ccccc2)cc1` (stereo unspecified), the inhibition is reported as 54.9% (active). In the case of `O=C(NCCc1csc(-c2ccccc2)n1)c1ccccc1F`, the inhibition is reported as 0.78%. `COc1cccc(N(CC(=O)Nc2cccc(F)c2)S(C)(=O)=O)c1` gave an inhibition of 2.06%. `CNC(=O)NC(=O)C(C)N1CCN(C/C=C/c2ccccc2)CC1` (stereo unspecified) showed an inhibition of -1.97%. `COc1ccc(-c2nn(C)c(=O)c3ccccc23)cc1CNC(=O)C1CCCCC1` gave an inhibition of 1.08%. Compound `Cc1ccc(Nc2nc(Cl)c(C=O)s2)cc1` has an inhibition of 0.92%. With `COc1ccc(-c2noc(CSc3ccc(C)cc3)n2)cc1` the inhibition was 55.4% (active). With `Cc1nc(N2CCCC2C(=O)O)c2oc3ccccc3c2n1` (stereo unspecified) the inhibition was -6.49%. For `Cc1ccc(Oc2cnn(-c3ccccc3)c(=O)c2Br)cc1`, the inhibition was -20.9%. `Cc1cccc(NC(=S)NC23CN4CN(CN(C4)C2)C3)c1` was tested, and the inhibition was 44.6% (active). With `CCOc1ccccc1NC(=O)CCc1ccc(C)o1` the inhibition was 118% (active). For `C=CCOC(=O)C1=C(C)N=C2SCCC(=O)N2C1/C=C/c1ccccc1OC` (stereo unspecified), the inhibition was 1.43%. Work on `CCN(CC)S(=O)(=O)c1ccc(NC(=O)CN(c2cccc(F)c2)S(C)(=O)=O)cc1` yielded an inhibition of -2.67%. `CCOc1ccc(CN(Cc2ccco2)C(c2cccs2)c2nnnn2C(C)(C)C)cc1` (stereo unspecified) showed an inhibition of 9.28%. In the case of `S=c1nc2ccccc2c2nc(-c3cccnc3)[nH]n12`, the inhibition is reported as -1%. With `O=C(Nc1ccc(Oc2ccccc2)cc1)c1ccco1` the inhibition was 69.2% (active). `O=C(NNc1cc(Cl)cc(Cl)c1)c1c(F)cccc1Cl` showed an inhibition of 1.1%. For `O=C(CNc1ccc(F)cc1F)NC(=O)NCc1ccco1`, the inhibition was -1.58%. Work on `CS(=O)(=O)n1nc(-c2ccco2)nc1N` yielded an inhibition of -7.61%.
